From the supplement of paper PMC3334620
Whole data set: some 33,000 sequences, median “E-score (-0.5 to 0.5)” near -0.035, cut for the highest 2% near 0.34. This excerpt belongs to a sample that is enriched for the highest values.

Target: T1, Mot3 (UniProt P54785)
T1 sequence: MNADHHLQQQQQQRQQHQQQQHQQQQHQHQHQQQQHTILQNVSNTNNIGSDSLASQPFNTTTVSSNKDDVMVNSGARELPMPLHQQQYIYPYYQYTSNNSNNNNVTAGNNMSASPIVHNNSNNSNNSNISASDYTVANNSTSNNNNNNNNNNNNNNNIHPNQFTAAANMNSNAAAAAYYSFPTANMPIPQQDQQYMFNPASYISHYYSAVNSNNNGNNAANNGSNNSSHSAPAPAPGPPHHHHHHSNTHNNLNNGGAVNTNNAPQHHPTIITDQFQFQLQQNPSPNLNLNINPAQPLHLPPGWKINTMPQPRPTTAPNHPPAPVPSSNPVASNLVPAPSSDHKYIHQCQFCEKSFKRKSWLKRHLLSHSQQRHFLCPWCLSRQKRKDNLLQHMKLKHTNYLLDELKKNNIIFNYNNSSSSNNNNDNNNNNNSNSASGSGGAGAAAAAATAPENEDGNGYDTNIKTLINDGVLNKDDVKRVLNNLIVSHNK
Assay: PBM E-score (8-mer binding enrichment) (E-score (-0.5 to 0.5)); higher = stronger / more preferred TF binding
Conditions: protein concentration: 200 nM; construct: GST-full length
Procedure, shortened: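 GST-tagged yeast TFs (full-length or DNA-binding domain) were made by PURExpress in vitro transcription/translation and applied at about 100-200 nM to universal all-10-mer Agilent arrays. The arrays were made double-stranded by primer extension, on fresh or once-stripped slides. Bound protein was detected with fluorescent anti-GST, and scans were normalised with masliner. Each ungapped eight-base word, pooled with its reverse complement, received an E-score (modified Wilcoxon-Mann-Whitney statistic) from the Universal PBM Analysis Suite.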

Sequence	PBM E-score
ATCTCTTG	-0.0945
GCATGTCA	0.26
AAACTGAA	0.0399
CCTGAACC	0.206
AGTTCGCG	-0.0658
AGCGTGCA	0.092
AGTACACA	0.313
CTAGGTCA	-0.135
TCTAGACA	0.167
CGCGTTAG	0.187
ACTTTACA	0.313
CCTTGTAA	0.392
CTTGTAAC	0.281
AGTCCTCC	-0.221
TTTACAAA	0.331
GGAGGCAA	0.437
CACTGGTA	-0.00383
GATGCTAC	-0.122
ACCGCTCC	-0.258
CGTTAACA	0.244
GACTTCCA	-0.126
CGAGACCC	-0.0978
CATGTTGA	0.401
AGTTCCGG	-0.359
GCCGTGGA	-0.169

Sequence	PBM E-score
ATATGTAG	0.202
AGGAAATG	0.262
CTGCCTGC	0.336
TTCGGCAA	0.0952
ATCGCTTC	-0.178
CGCCTGAA	0.297
CATTCTCA	0.0726
TAACATGA	0.363
CAGGTCAG	-0.242
CGTTTGAG	-0.0011
ATGTAAAT	0.42
CAAAGGAG	-0.0795
CCTTCAAG	0.351
AAGGAACG	0.465
AGTGTCGC	-0.0232
GGTGTATA	0.0111
AACCAAAT	0.127
AAGAACGG	-0.266
ATGTAATA	0.405
GACATCGC	0.0096
ACGCAATG	0.23
CTTATGTC	0.0522
CGACACGC	0.157
ATGGCATC	-0.162
CTTGGCAC	-0.0521

Sequence	PBM E-score
CGATGGGA	-0.272
ATGTCCTA	-0.0455
CATTACAA	0.301
ATTACGTA	0.354
ACATGTTG	0.368
CTGGCCCA	-0.265
AGTTATAA	0.163
AGAAGGAG	-0.107
ATTTCCTA	0.371
ACGTAATA	0.35
CGTTCCTA	0.455
CCTTCAAC	0.247
GCCTTGCA	-0.00236
CCTGTGAA	0.254
AGGAACGC	0.451
CTTACAAA	0.15
TAATTAGA	0.0891
TACCTAGA	0.252
CGTACATA	0.305
ACAGGCGA	0.0648
CCGATCAC	-0.0956
ACGGAACT	-0.186
CATTTACG	0.201
CTTATGTA	0.342
GTCTGATA	0.0245

Sequence	PBM E-score
ACCTTAAA	-0.092
AACCATTA	0.117
CGGAACTC	-0.29
AAAGGAAC	0.456
ACGCTCAG	-0.226
AGCCTCCA	-0.369
CCTGTCGA	0.342
GCTGTATA	0.145
AACATGGA	0.312
ACACAGGC	0.354
CAGAAAAC	0.152
CCTATGCC	-0.0577
GCCTGCGA	0.35
AGTCCCAT	-0.115
ACCAAATC	-0.166
GGGCACCA	0.171
ATTGCCTC	0.331
AGCTGGAA	-0.29
CAGGCAAA	0.481
AACACGGC	0.257
GGGCTAAA	-0.189
AGGCACAG	0.491
CGGTACGC	-0.174
CGGGGACC	-0.0971
CAGGTACC	0.434

Sequence	PBM E-score
GCCACAGA	-0.0635
AGATTACA	0.354
GGCCTACA	0.00717
GGTGTAAA	0.297
ACGGAAAC	-0.122
CAAGGCCA	0.0593
GTGTAATA	0.375
ACCTGACA	0.105
AGTAAACA	0.251
GAAAGGCC	-0.0302
ACGTGTAC	0.343
GTGTGCAA	0.128
ATACATAA	0.308
CGGGAAAC	-0.0422
CGTGTAGA	0.414
AAGCACCG	-0.206
CCTCGAGG	-0.336
TCAGGCGA	-0.0408
ATAGCACG	-0.00445
GGCAGGCC	-0.165
GCCTCCGA	0.0149
AAGAGGCA	0.391
CACAGGAG	0.0555
GAGTAATA	0.147
TCAACACA	0.353

Sequence	PBM E-score
ATAGGAAA	0.429
GGATGAAC	-0.105
CGGGGATC	-0.303
ATACCTAC	0.156
GATTACGC	0.23
AGGTAACT	0.297
GTGCGTAA	0.356
CGATTTGC	-0.216
ACCTCTCC	-0.144
CAGAGGCA	0.299
CAACCAGA	0.0325
CGGAACTA	-0.265
ATGTAGAG	0.252
AGTGGCCA	-0.158
ACGTGCCA	0.00099
AAATGCGG	-0.0946
TACCCAAA	0.11
ACACAACA	0.307
AATTGCGC	0.0861
AACAGCCT	0.0281
AAGCAGTG	0.0592
TGTTAAAA	0.343
ATGTAAGC	0.267
GTGGGTAA	-0.0112
ATACATGC	0.361

Sequence	PBM E-score
CAGTACTG	-0.132
GTATGTAA	0.404
TACATGAA	0.375
AATAGGAA	0.415
GATGGAAC	-0.0944
ACATGTTC	0.295
CAGGGATG	0.034
ACAACGGC	-0.0371
ACGTAAAT	0.272
CTAACACA	0.313
GTTCTGGA	0.0443
CTGTGGCC	-0.0368
AAAGGGGG	-0.0401
ATACAGGA	0.173
GACACGCA	0.246
ATGAACAT	0.252
ATTACTCA	0.165
GTCCAACA	0.153
CTGCCTTA	0.059
ATGAGAAC	0.00278
CTTTTCCC	-0.0316
CAGGCAAG	0.491
CCTATTAA	0.273
CTCAAGCA	-0.101
